This passage reports activity, negative = inhibition and Potency results from PubChem BioAssay (NCATS).

Each structure is given as a SMILES string. Records with an inconclusive call do not appear. A number with no mark means an inactive call. The source made the active and inactive calls. Calls come from the whole dose curve; as a rule, active = well fitted inhibition curve with a large enough effect; inconclusive = small, poorly fitted or top-dose-only effect; inactive = flat fitted curve, though single readings scatter.

The nature of test [1]: qHTS profiling for inhibitors of Plasmodium falciparum proliferation (AID 504749).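 For activity, negative = inhibition: 0% = DMSO vehicle and full inhibition = artemisinin control.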 Note: nearly all actives have a fitted effect of over 60% in size. Particulars: P. falciparum in erythrocytes, SYBR Green DNA, 72 h. An outline of the steps:
(§1)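 Three-day growth assay of blood-stage parasites in erythrocytes (0.3% parasitemia, 2.5% hematocrit) at 37 C, 5% CO2, quantified by SYBR Green DNA staining after overnight detergent lysis.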
In general terms: qHTS replaces the single test concentration by a dilution series.

Test [2] has as its system 3D7. Described as above. The note with it: P. falciparum in erythrocytes, SYBR Green DNA, 72 h; series mostly up to 28.7 µM. An outline of the steps:
as §1

In test [3] the test system is 7G8. The test is described as above. The note with it: P. falciparum in erythrocytes, SYBR Green DNA, 72 h; series mostly up to 28.7 µM. In a few lines:
as §1

In test [4] the test system is AA1029. The test is described as above. Particulars: P. falciparum in erythrocytes, SYBR Green DNA, 72 h; series mostly up to 28.7 µM. In a few lines:
as §1

For test [5], the system named is AS120. Described as above. Particulars: P. falciparum in erythrocytes, SYBR Green DNA, 72 h; series mostly up to 28.7 µM. An outline of the steps: as §1
The subject of test [6] is ATS189. The description is as above. Particulars: P. falciparum in erythrocytes, SYBR Green DNA, 72 h; series mostly up to 28.7 µM. An outline of the steps:
as §1

Test [7] concerns ATS95. The description is as above. The note with it: P. falciparum in erythrocytes, SYBR Green DNA, 72 h; series mostly up to 28.7 µM. In a few lines: as §1
[8] abbreviates: at 28.7 µM (top of the series), parasite line A.
Where [9] appears, read: at 28.7 µM (top of the series), parasite line B.
Where [10] appears, read: at 12.8 µM (top of the series), parasite line A.
The mark [11] stands for this setting: at 12.8 µM (top of the series), parasite line B.
Potency is the fitted concentration of half-maximal effect.

Turning to `COc1cc(C(=S)N2CCOCC2)cc(OC)c1OC`, the activity, negative = inhibition was 7.95% in test [1] (setting [8]) and 9.84% in test [1] (setting [9]). The Potency entry in test [2], in test [3], in test [4], in test [5], in test [6] and in test [7] was “inactive” throughout.

On to `Nc1cc(Cl)c(NC2=NCCN2)c(Cl)c1`, for which the activity, negative = inhibition in test [1] (setting [8]) is 18.9%; in test [1] (setting [9]) it was 15.3%. The Potency result in test [2], in test [3], in test [4], in test [5], in test [6] and in test [7] was “inactive” in each case.

In the case of `CCC(=O)c1c(O)cc(O)cc1O`, the results for the activity, negative = inhibition in test [1] (setting [8]) and in test [1] (setting [9]) were -1.33% and 0.647%, respectively. Besides, the Potency entry in test [2], in test [3], in test [4], in test [5], in test [6] and in test [7] was “inactive” throughout.

Turning to `Cc1cc(=O)n(-c2ccccc2)n1C`, the activity, negative = inhibition in test [1] (setting [8]) was 5.57%; in test [1] (setting [9]) it was 10.3%. Moreover, the Potency entry in test [2], in test [3], in test [4], in test [5], in test [6] and in test [7] was “inactive” each time.

For the compound `C#C[C@]1(OC(C)=O)CC[C@H]2[C@@H]3CCC4=C[C@@H](OC(C)=O)CC[C@@H]4[C@H]3CC[C@@]21C`, the activity, negative = inhibition in test [1] (setting [8]) was -15%; in test [1] (setting [9]), -19.2%. Besides, the Potency result in test [2], in test [3], in test [4], in test [5], in test [6] and in test [7] was “inactive” in each case.

On to `O=C1c2ccccc2C(=O)C1c1ccccc1`, for which the activity, negative = inhibition in test [1] (setting [10]) was 17.2%; in test [1] (setting [11]), 11.5%. Moreover, the Potency result in test [2], in test [3], in test [4], in test [5], in test [6] and in test [7] was “inactive” in each case.

For the compound `O=S1(=O)c2cccc3cccc(c23)N1CCCN1CCN(c2ccc(F)cc2)CC1`, the activity, negative = inhibition was 7.63% in test [1] (setting [8]) and -0.586% in test [1] (setting [9]). The Potency entry in test [2], in test [4], in test [5], in test [6] and in test [7] was “inactive” throughout. Further, the Potency in test [3] was 12.6 µM (active).

Turning to `CC(=O)Oc1ccc(C(=C2CCCCC2)c2ccc(OC(C)=O)cc2)cc1`, the activity, negative = inhibition is 6.38% in test [1] (setting [8]) and 9.72% in test [1] (setting [9]). Besides, the Potency entry in test [2], in test [3], in test [4], in test [5], in test [6] and in test [7] was “inactive” throughout.

For `Cc1c(C(C)C)c(=O)n(-c2ccccc2)n1C`, the activity, negative = inhibition in test [1] (setting [8]) was 5.32%; in test [1] (setting [9]), 0.527%. The Potency result in test [2], in test [3], in test [4], in test [5], in test [6] and in test [7] was “inactive” throughout.

On to `Nc1ccc(C(=O)Nc2ccccc2N)cc1`, for which the figures for the activity, negative = inhibition in test [1] (setting [8]) and in test [1] (setting [9]) were -0.627% and 14.4%, respectively. The Potency entry in test [2], in test [3], in test [4], in test [5], in test [6] and in test [7] was “inactive” in each case.

With `COc1ccc(CCN2CCC(Nc3nc4ccccc4n3Cc3ccc(F)cc3)CC2)cc1`, the Potency was 1.41 µM (active) in test [1] (parasite line A); 2.24 µM (active) in test [1] (parasite line B); 1.78 µM (active) in test [2]; 2.24 µM (active) in test [3]; 3.55 µM (active) in test [4]; 3.55 µM (active) in test [5]. For the same compound, the Potency in test [6] is 4.47 µM (active); in test [7] it was 3.98 µM (active).

On to `CCOC(=O)n1ccn(C)c1=S`, for which the activity, negative = inhibition was 10% in test [1] (setting [10]) and -6.82% in test [1] (setting [11]). Besides, the Potency result in test [2], in test [3], in test [4], in test [5], in test [6] and in test [7] was “inactive” throughout.

Consider `COc1c2occc2c(OC)c2c(=O)cc(C)oc12`, for which the activity, negative = inhibition was 5.55% in test [1] (setting [10]) and 4.52% in test [1] (setting [11]). Also, the Potency result in test [2], in test [3], in test [4], in test [5], in test [6] and in test [7] was “inactive” in each case.

On to `Nc1ccc(/C=C/c2ccc(N)cc2S(=O)(=O)O)c(S(=O)(=O)O)c1`, for which the results for the activity, negative = inhibition in test [1] (setting [8]) and in test [1] (setting [9]) were -8.57% and 7.68%, respectively. Also, the Potency result in test [2], in test [3], in test [4], in test [5], in test [6] and in test [7] was “inactive” each time.

Turning to `Cc1ncc(CSSCc2cnc(C)c(O)c2CO)c(CO)c1O`, the activity, negative = inhibition is 0.466% in test [1] (setting [8]) and -3.16% in test [1] (setting [9]). Besides, the Potency result in test [2], in test [3], in test [4], in test [5], in test [6] and in test [7] was “inactive” each time.

For the compound `NCCCC[C@H](N[C@@H](CCc1ccccc1)C(=O)O)C(=O)N1CCC[C@H]1C(=O)O`, the activity, negative = inhibition in test [1] (setting [10]) was 2.09%; in test [1] (setting [11]), 0.712%. Besides, the Potency entry in test [2], in test [3], in test [4], in test [5], in test [6] and in test [7] was “inactive” each time.

For the compound `O=C(COc1ccc(Cl)cc1)N1CCN(Cc2ccc3c(c2)OCO3)CC1`, the activity, negative = inhibition in test [1] (setting [8]) is 11%; in test [1] (setting [9]), 10.8%. The Potency result in test [2], in test [3], in test [4], in test [5], in test [6] and in test [7] was “inactive” throughout.

Consider `O=C(O)CCCCC(=O)O`, for which the activity, negative = inhibition in test [1] (setting [8]) was -0.183%; in test [1] (setting [9]), 5.83%. Further, the Potency result in test [2], in test [3], in test [4], in test [5], in test [6] and in test [7] was “inactive” each time.

As to `NCCc1ccn[nH]1`, the figures for the activity, negative = inhibition in test [1] (setting [10]) and in test [1] (setting [11]) were 6.26% and 12.5%, respectively. Besides, the Potency result in test [2], in test [3], in test [4], in test [5], in test [6] and in test [7] was “inactive” in each case.
